# Test results reported in the supplement of paper PMC8728848.
# The full list was thinned out, with the strongest signals kept by preference.
# Assays:
# Assay in all cases: glycan array binding signal (z-score within array); higher = stronger binding
# Conditions in all cases: glycan notation: IUPAC condensed, linker removed
# [1] = molecular target: Fuc(a1-2)Gal(b1-3)GlcNAc(b1-2)Man(a1-3)[Fuc(a1-2)Gal(b1-3)GlcNAc(b1-2)Man(a1-6)]Man(b1-4)GlcNAc(b1-4)GlcNAc
# Procedure, shortened: (§1)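 Glycan array data were curated from 3228 arrays in the Consortium for Functional Glycomics database and kept only where the protein sequence was available. Glycan names were converted to IUPAC-condensed notation, and columns mapping to the same glycan were averaged. The binding signal is a within-array Z-score, averaged across arrays of the same protein sequence at different concentrations or buffers and across linkers. Negative Z-scores can be read as non-binding.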
# [2] = molecular target: Fuc(a1-2)Gal(b1-3)GlcNAc(b1-3)Gal(b1-4)Glc
# Procedure, shortened: as §1
# Fuc(a1-2)Gal(b1-4)GlcNAc = molecular target: Fuc(a1-2)Gal(b1-4)GlcNAc
# Procedure, shortened: as §1
# [3] = molecular target: Fuc(a1-2)Gal(b1-4)GlcNAc(b1-2)[Fuc(a1-2)Gal(b1-4)GlcNAc(b1-4)]Man(a1-3)[Fuc(a1-2)Gal(b1-4)GlcNAc(b1-2)Man(a1-6)]Man(b1-4)GlcNAc(b1-4)GlcNAc
# Procedure, shortened: as §1
# [4] = molecular target: Fuc(a1-2)Gal6S(b1-3)GlcNAc
# Procedure, shortened: as §1
# Fuc(a1-2)[Gal(a1-3)]Gal = molecular target: Fuc(a1-2)[Gal(a1-3)]Gal
# Procedure, shortened: as §1
# [5] = molecular target: Fuc(a1-2)[Gal(a1-3)]Gal(b1-3)GalNAc
# Procedure, shortened: as §1
# [6] = molecular target: Fuc(a1-2)[Gal(a1-3)]Gal(b1-4)GlcNAc(b1-2)Man(a1-3)[Fuc(a1-2)[Gal(a1-3)]Gal(b1-4)GlcNAc(b1-2)Man(a1-6)]Man(b1-4)GlcNAc(b1-4)[Fuc(a1-6)]GlcNAc
# Procedure, shortened: as §1
# [7] = molecular target: Fuc(a1-2)[Gal(a1-3)]Gal(b1-4)GlcNAc(b1-6)GalNAc
# Procedure, shortened: as §1
# [8] = molecular target: Fuc(a1-2)[Gal(a1-3)]Gal(b1-4)[Fuc(a1-3)]Glc
# Procedure, shortened: as §1
# [9] = molecular target: Fuc(a1-2)[Gal(a1-3)]Gal(b1-4)[Fuc(a1-3)]GlcNAc(b1-3)GalNAc
# Procedure, shortened: as §1
# [10] = molecular target: Fuc(a1-2)[GalNAc(a1-3)]Gal(b1-3)GlcNAc
# Procedure, shortened: as §1
# [11] = molecular target: Fuc(a1-3)[Gal(b1-4)]GlcNAc(b1-2)Man
# Procedure, shortened: as §1
# [12] = molecular target: Fuc(a1-3)[Gal(b1-4)]GlcNAc(b1-3)Gal(b1-3)[Fuc(a1-4)]GlcNAc
# Procedure, shortened: as §1
# [13] = molecular target: Fuc(a1-3)[Gal(b1-4)]GlcNAc(b1-3)GalNAc
# Procedure, shortened: as §1
# [14] = molecular target: Fuc(a1-3)[GalNAc(b1-4)]GlcNAc
# Procedure, shortened: as §1
# [15] = molecular target: Gal(a1-3)Gal(b1-3)GlcNAc(b1-3)GalNAc
# Procedure, shortened: as §1
# [16] = molecular target: Gal(a1-3)Gal(b1-4)GlcNAc(b1-2)Man(a1-3)[Gal(a1-3)Gal(b1-4)GlcNAc(b1-2)Man(a1-6)]Man(b1-4)GlcNAc(b1-4)GlcNAc
# Procedure, shortened: as §1
# Gal(a1-3)GalNAc = molecular target: Gal(a1-3)GalNAc
# Procedure, shortened: as §1
# Gal(a1-4)Gal(b1-4)Glc = molecular target: Gal(a1-4)Gal(b1-4)Glc
# Procedure, shortened: as §1
# Gal(b1-2)Gal = molecular target: Gal(b1-2)Gal
# Procedure, shortened: as §1
# Gal(b1-3)Gal(b1-4)GlcNAc = molecular target: Gal(b1-3)Gal(b1-4)GlcNAc
# Procedure, shortened: as §1
# [17] = molecular target: Gal(b1-3)GalNAc(a1-3)[Fuc(a1-2)]Gal(b1-4)Glc
# Procedure, shortened: as §1
# Gal(b1-3)GlcNAc(b1-2)Man = molecular target: Gal(b1-3)GlcNAc(b1-2)Man
# Procedure, shortened: as §1
# [18] = molecular target: Gal(b1-3)GlcNAc(b1-3)Gal(b1-4)GlcNAc(b1-3)Gal(b1-4)GlcNAc(b1-2)[Gal(b1-3)GlcNAc(b1-3)Gal(b1-4)GlcNAc(b1-3)Gal(b1-4)GlcNAc(b1-6)]Man(a1-6)[Gal(b1-3)GlcNAc(b1-3)Gal(b1-4)GlcNAc(b1-3)Gal(b1-4)GlcNAc(b1-2)Man(a1-3)]Man(b1-4)GlcNAc(b1-4)[Fuc(a1-6)]GlcNAc
# Procedure, shortened: as §1
# [19] = molecular target: Gal(b1-3)[Neu5Ac(a2-6)]GlcNAc(b1-6)Gal(b1-4)Glc
# Procedure, shortened: as §1
# Gal(b1-4)GlcNAc(b1-2)Man = molecular target: Gal(b1-4)GlcNAc(b1-2)Man
# Procedure, shortened: as §1
# [20] = molecular target: Gal(b1-4)GlcNAc(b1-2)[Gal(b1-4)GlcNAc(b1-4)]Man(a1-3)[GlcNAc(b1-4)][Gal(b1-4)GlcNAc(b1-2)Man(a1-6)]Man(b1-4)GlcNAc(b1-4)GlcNAc
# Procedure, shortened: as §1
# [21] = molecular target: Gal(b1-4)GlcNAc(b1-3)Gal(b1-4)GlcNAc(b1-2)[Gal(b1-4)GlcNAc(b1-3)Gal(b1-4)GlcNAc(b1-6)]Man(a1-6)[Gal(b1-4)GlcNAc(b1-3)Gal(b1-4)GlcNAc(b1-2)Man(a1-3)]Man(b1-4)GlcNAc(b1-4)[Fuc(a1-6)]GlcNAc
# Procedure, shortened: as §1
# [22] = molecular target: Gal(b1-4)GlcNAc(b1-3)Gal(b1-4)GlcNAc(b1-3)Gal(b1-4)GlcNAc(b1-2)Man(a1-3)[Gal(b1-4)GlcNAc(b1-3)Gal(b1-4)GlcNAc(b1-3)Gal(b1-4)GlcNAc(b1-2)Man(a1-6)]Man(b1-4)GlcNAc(b1-4)GlcNAc
# Procedure, shortened: as §1
binder,measurement,setting,value
"Gal 1 (Mus musculus), P16045 (protein) MACGLVASNLNLKPGECLKVRGEVASDAKSFVLNLGKDSNNLCLHFNPRFNAHGDANTIVCNTKEDGTWGTEHREPAFPFQPGSITEVCITFDQADLTIKLPDGHEFKFPNRLNMEAINYMAADGDFKIKCVAFE",glycan array binding signal (z-score),[1],0.069
same,glycan array binding signal (z-score),[2],-0.229
same,glycan array binding signal (z-score),Fuc(a1-2)Gal(b1-4)GlcNAc,-0.279
same,glycan array binding signal (z-score),[3],0.547
same,glycan array binding signal (z-score),[4],-0.468
same,glycan array binding signal (z-score),Fuc(a1-2)[Gal(a1-3)]Gal,-0.365
same,glycan array binding signal (z-score),[5],-0.363
same,glycan array binding signal (z-score),[6],0.008
same,glycan array binding signal (z-score),[7],-0.106
same,glycan array binding signal (z-score),[8],-0.455
same,glycan array binding signal (z-score),[9],-0.325
same,glycan array binding signal (z-score),[10],-0.394
same,glycan array binding signal (z-score),[11],-0.075
same,glycan array binding signal (z-score),[12],-0.064
same,glycan array binding signal (z-score),[13],-0.264
same,glycan array binding signal (z-score),[14],-0.277
same,glycan array binding signal (z-score),[15],-0.23
same,glycan array binding signal (z-score),[16],4.96
same,glycan array binding signal (z-score),Gal(a1-3)GalNAc,-0.186
same,glycan array binding signal (z-score),Gal(a1-4)Gal(b1-4)Glc,-0.376
same,glycan array binding signal (z-score),Gal(b1-2)Gal,0.468
same,glycan array binding signal (z-score),Gal(b1-3)Gal(b1-4)GlcNAc,-0.195
same,glycan array binding signal (z-score),[17],-0.41
same,glycan array binding signal (z-score),Gal(b1-3)GlcNAc(b1-2)Man,-0.113
same,glycan array binding signal (z-score),[18],2.97
same,glycan array binding signal (z-score),[19],-0.078
same,glycan array binding signal (z-score),Gal(b1-4)GlcNAc(b1-2)Man,-0.253
same,glycan array binding signal (z-score),[20],0.891
same,glycan array binding signal (z-score),[21],3.02
same,glycan array binding signal (z-score),[22],2.85
